Measurements taken from the supplement of paper PMC6555819.

What was measured:
Assay in all cases: PBM binding z-score (relative to random genomic background probes); higher = stronger binding; sequences stand for … in GC…GCGATTGACAGCGTAGAATGAAGG
[1] = system: LXRa homodimer (NR concentration 270 nM)
How it was run: (§1)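 Each nuclear receptor dimer, without ligand, was incubated for 1 h on custom Agilent 4×180K protein-binding microarrays. Binding was detected with antibodies against each partner (one per run), and scanned fluorescence was regression-normalized. The binding z-scores are referenced to random human genomic background probes.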

[2] = system: LXRb homodimer (NR concentration 270 nM)
How it was run: as §1

[3] = system: PPARg:RXRa 270nM:90nM, anti-RXR (NR concentration 270 nM, RXRa partner concentration 90 nM)
How it was run: as §1

[4] = system: PPARg:RXRa 30nM:10nM, anti-RXR (NR concentration 30 nM, RXRa partner concentration 10 nM)
How it was run: as §1

[5] = system: PPARg:RXRa 90nM:30nM, anti-RXR (NR concentration 90 nM, RXRa partner concentration 30 nM)
How it was run: as §1

[6] = system: PPARg:RXRa DBDmut IVT, anti-RXR (DBD mutation: RXRa K156A/R161A, NR concentration 270 nM, RXRa partner concentration 90 nM)
How it was run: as §1

[7] = system: PPARg:RXRa (NR concentration 180 nM, RXRa partner concentration 90 nM)
How it was run: as §1

Sequence | PBM binding z-score [1] | PBM binding z-score [2] | PBM binding z-score [3] | PBM binding z-score [4] | PBM binding z-score [5] | PBM binding z-score [6] | PBM binding z-score [7]
TGTCAAAGTTCAAAGGTCACGTAAGTATCCACAC | 7.63 | 3.24 | 9.52 | 7.66 | 10.2 | 1.46 | 
CCTTAGGGGTCACTCCAGGTTATAGCATCGGAGT | 3.9 | 1.26 | 7.74 | 4.31 | 6.51 | 3.7 | 7.77
CTCGAAAGGTCATGCTCAGGTGAGTATACCAAAC | 3.89 | 2.44 | 8.05 | 4.38 | 6.89 | 4.16 | 7.63
GCTTACAGGTCAAAGGTTATAGCATGAATAGAAT | 2.63 | 1.4 | 9.51 | 8.9 | 10.5 | 5.27 | 11.5
ACTTAGGGGTCAACGAGGTTATAGCACGCGTATA | 2.91 | 2.35 | 8.62 | 6.08 | 8.5 | 5.4 | 9.33
CGTCAAAGGTCATAGGAGGTCAGTGAAGACAGAT | 6.84 | 3.02 | 8.33 | 5.97 | 7.99 | 4.36 | 8.97
CAAACAAGGTCACGAAAGGTCAAAGTCGAATGAC | 8.69 | 3.83 | 8.37 | 5.8 | 7.95 | 5.71 | 9.38
CAAACGAGGTCACAGAGGTCAAAGTCCGTGCGTA | 8.64 | 3.01 | 8.76 | 6.47 | 8.53 | 6.82 | 9.94
CTACCAAGGTCAACAAGGTCGTTGATTACTATTC | 3.79 | 1.23 | 6.01 | 2.68 | 4.51 | 4.52 | 5.57
CAAACGAGGTCACGAAAGGTCAAAGTCGAATGAC | 9.67 | 3.56 | 8.71 | 6.72 | 8.74 | 6.75 | 10.1
TGTCAAAGGTCAAAGGTAACGTAAGTATCCACAC | 4.19 | 4.32 | 9.9 | 8.47 | 10.5 | 4.01 | 
TCTAGTAGGTCAAAGGTCACACACTCGAAATGCG | 5.52 | 2.6 | 11.6 | 13 | 14.2 | 8.19 | 
CAAACAAGGTCACAGAGGTCAAAGTCCGTGCGTA | 8.49 | 3.24 | 8.4 | 5.17 | 7.73 | 6.04 | 9.2
CAAACGAGGTCAAGAGGTCAAAGTCCGCTTCCCG | 7.48 | 2.92 | 7.84 | 5.59 | 7.61 | 6.04 | 9.67
CCTTAGGGGTCACGAGGTTATAGCACGACGAGCG | 1.59 | 0.631 | 9.08 | 6.93 | 8.31 | 5.82 | 
CGTCAAAGTTCAAGGTCACGTAACAGAAAGCAGC | 5.71 | 2.05 | 6.7 | 3.83 | 5.84 | 2.03 | 6.83
CAAACAAGGTCACCGGAAGGTCAAAGTCCGCATG | 6.36 | 2.43 | 7.81 | 4.78 | 7.17 | 5.54 | 8.84
TATACAGGGTCAAAGGTCAGAGTACGAATGTCGA | 4.72 | 3.86 | 9.79 | 9.88 | 10.9 | 3.73 | 
AGTCAAAGGTCATCTAGGTAACGTAAGATATGCT | 4.61 | 5.04 | 8.23 | 6.82 | 8.3 | 4.12 | 
